# Assay outcomes as filed in PubChem.
# D2 ag-1 = activates the human D2 dopamine receptor; DiscoveRx PathHunter D2 beta-arrestin, luminescence, 90 min; 100% = 57 uM dopamine signal; activation, % (concentration not given with the values); 360,000 compounds, 0.084% hits; AID 624465; in the data active = activation above about 40%; inconclusive = between about 15% and that limit
#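 DiscoveRx PathHunter D2 beta-arrestin cells (2,100/well) attached overnight, then compound-stimulated 90 min at 37 C in HBSS/10 mM HEPES/0.1% Tween-20 buffer; beta-galactosidase complementation read by luminescence after 1 h at ambient temperature. Dopamine 57 uM final (EC100) as control.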
# D2 PAM-1 = positive allosteric modulators of human D2 dopamine receptor. potentiation, % (test concentration not listed). DiscoveRx D2 beta-arrestin cells, luminescence, 90 min; 100% = 57 uM dopamine signal. 360,000 compounds, 0.23% hits. P14416; in the data active = potentiation above about 50%; inconclusive = mostly about 30% to 49%
#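 PathHunter D2 cells, attached overnight at 37 deg C, received compound in DMSO plus dopamine at EC20 (50 nM final) for 90 min at 37 deg C. Beta-arrestin recruitment was read as luminescence after 1 h with detection reagent at ambient temperature.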
# D2 ag-2 = D2 dopamine receptor (human) agonism | HEK293 T-REx D2 cells, calcium flux agonist mode | activation, % at 2 µM | 340,000 compounds, 0.53% hits | AID 485358 | P14416;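 active = activation over 3 SD above normal in the single-dose calcium agonist read, cut at about 30% in these data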; note: 0% is about no effect
#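 Agonism is scored from calcium flux in a force-coupled, inducible HEK293 cell line expressing D2, read kinetically for 180 s after compound addition against dopamine controls.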
# D2 PAM-2 = D2 dopamine receptor (human) potentiation; P14416; HEK293 T-REx D2, calcium flux, EC20 dopamine potentiation; potentiation, % at 10 µM; 340,000 compounds, 0.34% hits;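 active = potentiation over 3 SD above the plate norm, cut at about 30% in these data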; note: 0% is about no effect
#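 Tetracycline-induced Hek293 Trex D2 cells, force-coupled to calcium, loaded with no-wash calcium dye. Compound added with 180 s kinetic read for agonism, then EC20 dopamine and a further 180 s read for potentiation.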
# D2 antag = antagonizes the human D2 dopamine receptor | P14416 | HEK293 TREx D2 cells, calcium flux, dopamine EC80 | inhibition, % at 10 µM | 340,000 compounds, 2% hits | AID 485344; in the data active = inhibition above about 30%; inactive = below that, where a call was filed; note: 0% is about no effect
#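 Calcium mobilization kinetics were recorded at 1 s intervals in tetracycline-induced HEK293 T-REx D2 cells, first for 180 s after compound addition and then 180 s after EC80 dopamine.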
# D3 ag = D3 receptor agonism confirmed, beta-arrestin readout; AID 720506; Potency, µM (highest dose often 76.9 µM), for the others: top-dose activation, actives largely listed as activators; shares compounds with D2 ag-2; DiscoveRx D3 beta-arrestin cells, luminescence, 90 min; 2,300 compounds, 4% hits;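 note: potency is the fitted concentration of half-maximal effect; 100% = dopamine control response; nearly all actives have a fitted effect of over 70% in size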
# Target sequence (P35462 whole entry, looked up): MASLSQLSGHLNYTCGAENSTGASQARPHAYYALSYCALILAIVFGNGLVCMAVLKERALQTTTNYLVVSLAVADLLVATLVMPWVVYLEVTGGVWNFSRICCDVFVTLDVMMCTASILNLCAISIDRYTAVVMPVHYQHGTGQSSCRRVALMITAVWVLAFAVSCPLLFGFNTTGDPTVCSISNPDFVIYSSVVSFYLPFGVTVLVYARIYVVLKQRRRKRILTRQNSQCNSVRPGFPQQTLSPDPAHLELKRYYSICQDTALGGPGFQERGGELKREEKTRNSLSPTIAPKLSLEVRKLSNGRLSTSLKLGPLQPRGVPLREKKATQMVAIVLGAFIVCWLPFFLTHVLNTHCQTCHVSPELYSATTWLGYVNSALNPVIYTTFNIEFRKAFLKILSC
# D2 ag-3 = counter-screen for D3 agonists: human D2 dopamine receptor agonism | 2,300 compounds, 5.9% hits | Potency, µM (titrated, usually from 76.9 µM), without a hit: at the top dose activation, most hits filed as activators | shares compounds with D2 ag-2 | DiscoveRx PathHunter D2 beta-arrestin, luminescence, 90 min; response scale: percent relative to full dopamine signal; note: potency is the fitted concentration of half-maximal effect; % of control where 0% means no effect; nearly all actives have a fitted effect of over 70% in size
# * = called active by the depositor; ? = inconclusive; . = not tested or not shown. Only some compounds are listed: those with a hit (about 2.4% of all), similar ones and a draw of the others. Unless noted, calls come from the whole dose curve; as a rule, active = well fitted activation curve with a large enough effect; inconclusive = small, poorly fitted or top-dose-only effect; inactive = flat fitted curve, though single readings scatter.
SMILES,D2 ag-1,D2 PAM-1,D2 ag-2,D2 PAM-2,D2 antag,D3 ag,D2 ag-3
c1ccc(N2CCN(C3CC4CCC3C4)CC2)cc1 (configuration not stated),-2,-5,54*,-12,87*,-3%,7%
C=CC[C@H]1Cc2c(cccc2[N+](=O)[O-])[C@H](CC=C)N1,?,13,36*,.,59*,?,?
COc1ccccc1NC(=O)NCCCN1CCN(c2cccc(Cl)c2)CC1,-4,-15,49*,-24,63*,3%,10%
O=C(CCCN1C(=O)C(c2ccccc2)Oc2cccnc21)Nc1ccc(Br)cc1F (configuration not stated),.,.,0,-5,.,.,.
COc1ccc([N+](=O)[O-])cc1NC(=O)CCN1CCN(c2ccccc2OC)CC1,3,-34,66*,-27,101*,-7%,7%
O=S(=O)(c1ccccc1)N1CCCN(S(=O)(=O)c2ccccc2)CC1,4,-10,0,-4,3,.,.
COc1ccc(Nc2nc(N)c3cc(OC)c(OC)cc3n2)cc1,.,.,0,.,.,.,.
CC(C)(C)c1ccc(OCC(O)CN2CCN(c3ccccn3)CC2)cc1 (configuration not stated),?,55*,86*,-21,87*,?,16µM*
COc1ccc(N2CC(NC(=O)c3ccc(OC(C)C)cc3)CC2=O)cc1 (configuration not stated),.,.,-6,10,.,.,.
CCOC(=O)C1CCN(CC(O)COc2ccc(C(=O)CC)cc2)CC1 (configuration not stated),?,10,79*,-31,56*,3%,?
COc1ccc(Cl)cc1NC(=O)Cn1c(=O)n2nc(-c3ccccc3)nc2c2ccccc21,.,.,0,2,.,.,.
CC1CCN(CCCCOc2ccc(C(=O)c3ccccc3)cc2)CC1,-3,-15,.,-20,.,.,.
c1cnc(N2CCN(Cc3c[nH]c4ccccc34)CC2)nc1,?,?,86*,-28,83*,4%,?
CCOC(=O)c1ccc(N2C(=O)Cc3ccccc3C2=O)cc1,-3,1,1,5,-8,.,.
Cc1cc(N2CCCC2)nc(-c2ccccc2O)n1,-3,-13,0,3,8,.,.
CC1(C)CC(NCCN2CCN(C3=CC(=C(C#N)C#N)CC(C)(C)C3)CC2)=CC(=C(C#N)C#N)C1,-2,-8,-1,20,-1,.,.
CC(C)Oc1ccc(CNC(=O)CCCN2C(=O)c3cccnc3Oc3ccc(Cl)cc32)cc1,.,.,-1,4,.,.,.
CC(CNC(=O)c1ccc(Cn2c(=O)c3cccn3c3cccnc32)cc1)c1ccccc1 (configuration not stated),.,.,0,-3,.,.,.
COc1ccc(-c2nc(Cn3c(SCc4cccc(C(F)(F)F)c4)nc4cccnc43)c(C)o2)cc1OC,.,.,1,4,.,.,.
CCOC(=O)C1CCN(Cc2ccc(OCc3ccccc3)cc2)CC1,11,0,68*,-19,59*,0%,?
COc1ccccc1N1CCN(CC(=O)Nc2c(C)n[nH]c2C)CC1,-2,-21,67*,-21,53*,-10%,7%
COc1ccccc1C(=O)NCCN1CCN(c2ccccc2)CC1,?,?,72*,-13,83*,?,?
C/C(Cn1cnc([N+](=O)[O-])n1)=N\NC(=O)c1ccc(O)cc1O,-4,1,6,17,-4,?,1%
Cc1ccccc1CNC(=O)c1cccc(NC(=O)N2CCSc3ncccc32)c1,.,.,0,0,.,.,.
CCCCN(CC)C(=O)CCCn1c(=O)c2cccn2c2ccccc21,.,.,0,4,.,.,.
SMILES,D2 ag-1,D2 PAM-1,D2 ag-2,D2 PAM-2,D2 antag,D3 ag,D2 ag-3
O=S(=O)(NC1CCN(S(=O)(=O)c2c(F)cccc2F)C1)c1ccc2c(c1)OCCO2 (configuration not stated),.,.,0,-2,-9,13%,10%
Cc1ccc(S(=O)(=O)N2CCOCC2)cc1NC(=O)CNCc1cccnc1,48*,63*,77*,-17,60*,3.5µM*,35µM*
CCc1ccc(OCC(O)CN2CCN(c3ccccn3)CC2)cc1 (configuration not stated),?,6,80*,-36,-4,?,?
CNc1nc2c3ccccc3n(C(C)=O)c2s1,-1,-12,0,-13,6,.,.
CCN(CC)c1ccc2c(C)c(Cl)c(=O)oc2c1,7,-3,0,8,-6,.,.
COc1ccc(CN2Cc3cccc4c3[C@@H](CC2=O)[C@H](O)[C@H](O)C4)cc1,-1,0,0,-4,-18,.,.
Cn1ccc(C(=O)Nc2ccc3c(c2)OCCO3)n1,3,4,0,8,22,-5%,-3%
COc1cccc(Nc2ccc3cc(S(=O)(=O)N4CCC(C)CC4)ccc3n2)c1,.,.,0,2,.,.,.
COCCCNC(=O)CC(c1cc(OC)c(OC)c(OC)c1)N1Cc2ccccc2C1=O (configuration not stated),.,.,1,7,.,.,.
COc1cccc(C2c3c(oc4cc(C)cc(C)c4c3=O)C(=O)N2CCc2ccc(OC)c(OC)c2)c1 (configuration not stated),.,.,.,-1,.,.,.
O=C(CCN1CCN(c2ccccc2)CC1)Nc1ccccc1F,?,-18,71*,-16,71*,?,25%
O=C(NCCc1ccccc1)c1coc(=O)c(Br)c1,2,2,39*,0,13,4%,14%
COc1ccc(CCC(=O)NC2CC(=O)N(c3ccc(F)cc3)C2)cc1 (configuration not stated),.,.,0,3,.,.,.
COCCNC(=O)CCCn1c(SCC(=O)c2ccc(F)cc2)nc2c(sc3ccccc32)c1=O,.,.,.,-5,.,.,.
Cn1ncc2c(N3CCN(c4ccccc4Cl)CC3)ncnc21,.,.,-1,-10,.,.,.
CCc1cccc(NC(=O)Cn2c(=O)n(-c3ccccc3C)c(=O)c3c2c2cc(C)ccc2n3C)c1,.,.,1,-2,.,.,.
O=[N+]([O-])c1cccc(-c2ccc(CN3CCN(c4ccccc4)CC3)o2)c1,4,-16,52*,-22,47*,3%,14%
CCCCC(=NCCc1c(C)[nH]c2ccccc12)C1=C(O)CC(c2ccccc2)CC1=O (configuration not stated),4,1,0,.,0,-6%,-3%
CCCN(CCC)CCNC(=O)CCC(=O)Nc1ccc2nc(N3CCN(C)CC3)cc(C)c2c1,-3,-8,13,-18,-4,14%,15%
CCC(=O)N1CCc2cc(S(=O)(=O)CCC(=O)NCc3ccc(C)cc3)ccc21,0,-10,0,-5,0,.,.
CCCc1nn2c(=O)cc(COC(=O)c3cccc(NC(=O)c4ccc(OCC)cc4)c3)nc2s1,.,.,0,1,.,.,.
